# Results as given in the supplement of paper PMC10646978.
# ± gives the standard deviation.
# How the values were obtained:
# Conditions in all cases: modulator concentration 10 µM
# [1] = test system: RAW-Dual (murine macrophage reporter line); assay: NF-kB reporter (SEAP) activity fold change vs agonist alone; higher = enhanced NF-kB activity
# Summary of the method: (§1)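 Overnight stimulation with a PRR agonist followed pre-incubation for 1 hour at 37 °C with compound at 10 μM final. This was done in RAW-Dual murine macrophage reporter cells seeded at 50 000 per well in 384-well plates. NF-κB (SEAP, QUANTI-Blue absorbance at 620 nm) and IRF (Lucia luciferase, QUANTI-Luc luminescence) were read from the supernatant. Each reporter's fold change relative to the mean agonist-only control on the same plate was averaged over replicate plates.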
# [2] = test system: RAW-Dual (murine macrophage reporter line); assay: IRF reporter (Lucia luciferase) activity fold change vs agonist alone; higher = enhanced IRF activity
# Summary of the method: as §1
# [3] = test system: RAW-Dual (murine macrophage reporter line); assay: viability score (confluency relative to resting cells, overnight) (fraction); higher = more viable, active = viable (0.7 or more)
# Summary of the method: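 RAW-Dual macrophages in 384-well plates were exposed overnight to compound at 10 μM final. Confluency was imaged with IncuCyte, and two confluency masks were generated with IncuCyte software over all imaged wells. The viability score is confluency expressed relative to resting cells. Compounds were called viable if both masks exceeded 70% of resting cells.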
# [4] = agonist: CpG ODN 1826 0.5 ug/mL
Compound,"NF-kB reporter [1, 4]",NF-kB reporter ([1]; agonist: LPS 0.1 ug/mL),NF-kB reporter ([1]; agonist: MPLA […]),IRF reporter ([2]; agonist: 3'3'-cGAMP 10 ug/mL),IRF reporter ([2]; agonist: LPS 0.1 ug/mL),IRF reporter ([2]; agonist: MPLA […]),viability score [3]
CCc1ccc(OCCSc2nc3ccccc3n2CCO)cc1,0.776 ± 0.075,1.08 ± 0.07,0.927 ± 0.073,0.986 ± 0.03,1.33 ± 0.15,1.13 ± 0.09,1.01 (active)
Cc1cn[nH]c1,0.122 ± 0.015,0.0449 ± 0.0036,0.154 ± 0.0086,0.685 ± 0.032,1.81 ± 0.19,2.85 ± 0.43,0.702 (active)
CCOC(=O)N1CCN(C(=O)CSc2nnc(-c3cccc(Cl)c3)o2)CC1,0.846 ± 0.18,0.96 ± 0.065,0.974 ± 0.057,0.769 ± 0.03,1.29 ± 0.1,1.04 ± 0.11,0.95 (active)
Cc1cc(C)nc(Nc2ncc(O)n2-c2ccc(F)cc2)n1,1.11 ± 0.087,1.1 ± 0.13,1.01 ± 0.038,0.992 ± 0.074,1.04 ± 0.14,1.16 ± 0.27,0.991 (active)
COc1ccccc1N1CCN(CCCNc2cc(=O)n(C)c(=O)n2C)CC1.Cl,1.2 ± 0.3,1.08 ± 0.34,0.954 ± 0.085,0.959 ± 0.029,1.21 ± 0.4,1.12 ± 0.092,0.996 (active)
Cc1ccc(-c2cc(-c3ccccc3)nc(N3CCOCC3)n2)cc1,0.811 ± 0.077,1.01 ± 0.075,1.1 ± 0.076,0.71 ± 0.065,1.05 ± 0.047,1.17 ± 0.082,0.998 (active)
Clc1ccc(Cn2c(CN3CCCC3)nc3ccccc32)cc1 [Prestw-227],0.369 ± 0.076,1.12 ± 0.1,1.06 ± 0.14,0.682 ± 0.038,1.07 ± 0.1,1.37 ± 0.18,0.787 (active)
Cn1nc(-c2ccc(F)cc2)cc1C(=O)NCC1(CO)CC1,0.865 ± 0.037,1.04 ± 0.1,1.03 ± 0.056,1.03 ± 0.049,1.09 ± 0.32,1.23 ± 0.33,1.02 (active)
Cc1ccc2nc(C)c(NC(=O)c3ccc4ccccc4n3)c(=O)n2c1,0.787 ± 0.25,1.03 ± 0.14,0.823 ± 0.091,0.793 ± 0.04,1.02 ± 0.061,1.1 ± 0.23,0.994 (active)
CCOC(=O)C(CCc1ccccc1)NC1CCc2ccccc2N(CC(=O)O)C1=O.Cl (stereo unspecified),1.13 ± 0.28,1.04 ± 0.072,1.05 ± 0.079,0.967 ± 0.04,1.24 ± 0.15,1.33 ± 0.21,1 (active)
O=C(O)C=Cc1ccc(S(=O)(=O)NCc2cccnc2)cc1,0.751 ± 0.077,0.82 ± 0.049,1.02 ± 0.091,1.02 ± 0.062,1.46 ± 0.098,1.72 ± 0.19,1.01 (active)
O=C(CCCc1ccccc1)NCC1(O)CCCC1,0.858 ± 0.079,0.968 ± 0.078,0.867 ± 0.049,0.968 ± 0.05,0.977 ± 0.061,0.917 ± 0.23,1.01 (active)
Cc1ccc(-n2ncnc2-c2ccccc2C)cc1Cl,0.759 ± 0.064,0.787 ± 0.044,1.14 ± 0.11,0.777 ± 0.052,1.48 ± 0.12,1.65 ± 0.21,0.996 (active)
O=C(O)CCCCCN1C(=O)C(=Cc2cn(-c3ccccc3)nc2-c2cccs2)SC1=S,1.02 ± 0.063,1.12 ± 0.12,1.01 ± 0.059,1.03 ± 0.038,1.27 ± 0.082,1.06 ± 0.11,1 (active)
CN1C(=O)C(=Cc2cccc3ccccc23)SC1=S,0.909 ± 0.21,1.04 ± 0.088,0.949 ± 0.073,0.939 ± 0.024,1.26 ± 0.22,1.33 ± 0.15,0.998 (active)
Cc1cc(OC2CCN(C(=O)c3csc(C)n3)CC2)nc(C)n1,1.01 ± 0.051,1.11 ± 0.095,0.923 ± 0.068,0.954 ± 0.088,1.23 ± 0.12,1.15 ± 0.23,1.01 (active)
NC(=O)CCC(N)C(=O)O (stereo unspecified),1.13 ± 0.32,0.935 ± 0.051,1.03 ± 0.1,0.883 ± 0.049,1.1 ± 0.16,0.999 ± 0.097,0.997 (active)
Cc1ncc(CC(=O)N2CCC(c3ccccc3Cl)S(=O)(=O)CC2)s1 (stereo unspecified),0.884 ± 0.07,0.974 ± 0.12,0.972 ± 0.032,1.11 ± 0.092,0.981 ± 0.076,0.944 ± 0.24,1 (active)
